# The supplement of paper PMC6555819
# Experiments:
# Test in all cases: PBM binding z-score (relative to random genomic background probes); higher = stronger binding; sequences stand for … in GC…GCGATTGACAGCGTAGAATGAAGG
# [1] = system: FXR:RXRa (NR concentration 270 nM, RXRa partner concentration 90 nM)
# Method in brief: (§1)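 Ligand-free nuclear receptor dimers were applied to custom Agilent 4×180K protein-binding microarrays whose double-stranded probes carried direct-repeat seeds, single-nucleotide variants, half-site ablations and random human genomic background sequences in 34-nt variable regions. Incubation lasted 1 h. Binding z-scores were computed against the random background probes from regression-normalized fluorescence.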
# [2] = system: LXRa:RXRa (NR concentration 270 nM, RXRa partner concentration 90 nM)
# Method in brief: as §1
# [3] = system: LXRa homodimer (NR concentration 270 nM)
# Method in brief: as §1
# [4] = system: LXRb:RXRa (NR concentration 270 nM, RXRa partner concentration 90 nM)
# Method in brief: as §1
# [5] = system: LXRb homodimer (NR concentration 270 nM)
# Method in brief: as §1
# [6] = system: PPARa:RXRa (NR concentration 270 nM, RXRa partner concentration 90 nM)
# Method in brief: as §1
# [7] = system: PPARg:RXRa (NR concentration 180 nM, RXRa partner concentration 90 nM)
# Method in brief: as §1
# [8] = system: PPARg:RXRa 270nM:90nM, anti-RXR (NR concentration 270 nM, RXRa partner concentration 90 nM)
# Method in brief: as §1
# [9] = system: PPARg:RXRa 30nM:10nM, anti-RXR (NR concentration 30 nM, RXRa partner concentration 10 nM)
# Method in brief: as §1
# [10] = system: PPARg:RXRa 90nM:30nM, anti-RXR (NR concentration 90 nM, RXRa partner concentration 30 nM)
# Method in brief: as §1
# [11] = system: PPARg:RXRa DBDmut IVT, anti-RXR (DBD mutation: RXRa K156A/R161A, NR concentration 270 nM, RXRa partner concentration 90 nM)
# Method in brief: as §1
# [12] = system: PPARg:RXRa IVT, anti-PPARg (NR concentration 270 nM, RXRa partner concentration 90 nM)
# Method in brief: as §1
# [13] = system: PPARg DBDmut:RXRa IVT, anti-PPARg (DBD mutation: PPARg1 K132A/R137A, NR concentration 270 nM, RXRa partner concentration 90 nM)
# Method in brief: as §1
# [14] = system: PPARg DBDmut IVT, anti-PPARg (DBD mutation: PPARg1 K132A/R137A, NR concentration 270 nM)
# Method in brief: as §1
# [15] = system: PPARg homodimer (NR concentration 180 nM)
# Method in brief: as §1
# [16] = system: PXR:RXRa (NR concentration 270 nM, RXRa partner concentration 90 nM)
# Method in brief: as §1
# [17] = system: PXR homodimer (NR concentration 270 nM)
# Method in brief: as §1
# [18] = system: RARa:RXR (NR concentration 270 nM, RXRa partner concentration 90 nM)
# Method in brief: as §1
# [19] = system: RARa homodimer (NR concentration 270 nM)
# Method in brief: as §1
# [20] = system: RARb:RXRa (NR concentration 270 nM, RXRa partner concentration 90 nM)
# Method in brief: as §1
Sequence,PBM binding z-score [1],PBM binding z-score [2],PBM binding z-score [3],PBM binding z-score [4],PBM binding z-score [5],PBM binding z-score [6],PBM binding z-score [7],PBM binding z-score [8],PBM binding z-score [9],PBM binding z-score [10],PBM binding z-score [11],PBM binding z-score [12],PBM binding z-score [13],PBM binding z-score [14],PBM binding z-score [15],PBM binding z-score [16],PBM binding z-score [17],PBM binding z-score [18],PBM binding z-score [19],PBM binding z-score [20]
ACTAGTTGGTCAGCTGAGGTGACACACAATTCGG,1.58,0.508,-0.0551,0.499,-0.125,1.27,1.16,0.582,-0.235,0.398,1.56,2,0.518,0.422,0.486,0.897,0.101,1.27,-0.129,1.45
CGAACTAGGTCAAGTACAGTGAATCTCCGCACGC,4.5,2.83,0.474,2.32,0.607,4.85,7.57,6.29,4.41,5.92,8.4,8.26,1.96,1.97,2.76,1.8,0.0981,2.37,0.517,4.19
CCTGCCAGGTCAATGGTCAGCTAAAGCAGCTCGC,3.36,2.51,-0.047,1.96,-0.196,3.48,2.59,3.44,0.524,2.57,1.49,2.41,-0.936,-1.59,0.763,1.6,-0.223,1.96,-0.54,3.66
CAGCCTAGGTCACGGCCAGTATAGGAGGAACGTT,4.98,3.61,0.175,2.7,-0.639,4.72,4.54,4.44,1.29,3.12,3.65,4.36,0.0261,-0.166,1.71,2.34,-0.132,3.45,0.239,4.6
CCTAGTTGGTCTGGAGGTCACACACCGGATATGA,3.79,4.06,3.63,3.51,0.759,4.17,2.1,3.14,0.849,2.61,0.138,2.42,-0.0171,0.512,3.95,4.72,1.81,5.16,2.41,3.59
CATACAGGGTCAGCTAGACCAGAGTAGGGACGGC,4.47,2.92,-0.0625,2.14,0.336,4.07,3.27,3.06,0.824,1.87,1.02,2.59,1.26,0.0987,1.43,2.03,-0.458,3.16,0.685,4.07
GCTAGCAGGCCATTTGGGTAACTCAATGACGGGC,-0.758,-0.699,-0.371,-0.899,-0.88,-0.267,0.519,-0.594,-0.844,-0.634,1.07,0.155,-0.238,-1.22,-0.806,-0.696,-0.721,-0.454,-1.37,-0.258
CCCAGTTGGTCAGGAGGTCACACACCGGATATGA,3.51,3.58,1.99,3.58,0.535,4.21,3.56,3.79,1.07,3,0.556,3.46,-0.0435,-0.356,2.74,3.97,1.3,4.22,1.81,3.79
GATACAGGGTCACGGCCAGAGTACGCGTATTGAT,7.54,5.1,-0.0336,4.33,-0.171,6.26,8.33,7.43,3.93,6.41,4.17,5.49,1.11,0.362,2.36,4.75,0.0972,6.41,0.744,4.89
CGAACTAGGTCAAGGACCGTGAATCTCCGCACGC,3.28,2.1,-0.026,1.26,-0.781,4.64,7.76,6.89,4.37,6.74,7.68,8.18,4.94,0.945,0.756,0.773,-0.365,1.63,-0.219,3.8
ATCTCTAGGTAACAAGTTCAGTGACAGAGAGGAC,0.767,0.889,0.72,0.57,0.85,1.52,1.61,2.21,0.948,1.88,3.59,3.2,1.48,1.17,1.56,1.61,1.61,1.11,1.47,1.81
CTTCCAAGGTCAGAGAGGTCAGTGAATGCCGAGT,5.96,5.16,3.44,4.49,0.991,4.78,3.44,4.24,1.24,2.89,2.81,3.44,-0.247,0.0425,3.75,5.75,11.5,4.71,1.5,5.27
CGTCAAGGTTCAAGGTAACGTAACAGAAAGCAGC,4.59,3.3,0.601,2.06,-0.166,3.56,2.25,2.63,0.331,1.55,-0.0787,0.903,-0.883,-0.847,1.12,1.87,0.422,2.3,-0.0336,3.24
CCTACTGGGCCATCAGGTCATTGAGATCAACGTT,1.65,1.44,1.22,1.45,-0.336,2.93,3.04,3.58,1.41,3.12,4.42,4.78,0.317,0.581,1.13,2.08,2.14,2.31,-0.158,2.22
